Laboratory results as given in the supplement of paper PMC6555819.

These sequences were tested on VDR:RXRa (NR concentration 270 nM, RXRa partner concentration 90 nM) (assay: PBM binding z-score (relative to random genomic background probes); higher = stronger binding; sequences stand for … in GC…GCGATTGACAGCGTAGAATGAAGG).
Method: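 Protein-binding microarray (Agilent 4x180K custom design, double-stranded 60-nt probes: 5' GC cap, 34-nt variable region, 24-nt constant primer region; full probe sequence given). Purified or IVT nuclear receptor:RXRα heterodimers (3:1 NR:RXRα, mostly 270:90 nM) or homodimers were incubated for 1 h in PBS with 2% milk and no ligand, then detected with Alexa488 antibodies. Fluorescence from o1-orientation probes (~5 replicates averaged) was converted to z-scores against 500 random hg19 background probes. Variable regions are seed direct-repeat (DR0–DR5) sites, all their single-nucleotide variants and half-site ablations.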

Sequence	PBM binding z-score
AGAACGAGGGCACGCTGAGTTCATAGCAGAGTAG	6.39
ACAGACAGGTTAGTGAAGGTAACTCAGCTGGACG	-0.0325
TAGCCTAGGTCATTCAGGGGACAGTATAGAAAGC	3.56
CTCGAAAGGTCGTGCTCAGGTTAGTATACCAAAC	3.79
TCGAGTAGATTACCAATGGGGCATTCAGCTTTCT	-0.414
TCTATTAGTTGATTAGGCCAACCGAAACAGCGGA	0.618
CCTAGCAGGCCAGGGGCACTCAAGCATTTCGCTT	-0.66
CCTAGTTGGTCAAGGTCACCCACGCTATAGGTAC	4
AATACAGGGTCACTAGGCCAGAATAGGTACGAAT	4.2
TAGTCTAGGTCATGGGCCAGTATACCACGCGAAC	2.13
CCGACTGGGGGAGAAAGGTTACCATACCATCCGG	1.42
CCCACTGGGCCAAGGTCATTGATCAGTCAAAGCA	2.94
ATCGAAAGGTCGAGGTGAGTTTAGAGAAAGGGAA	4.92
CCTCGGAGGGCAACAGGAGGTCAGAGCTGCCAGA	3.12
TCTCCTAGGTCAGTTGGTCAGCTAACGAGCTGCC	0.839
CAAACTAGGTCAAGGTCATAGTCGGTTTGTGCCA	5.01
GCGAATGGGGCAAAGCAGGTTACCATAAGGTTGG	0.361
TCTCGGAGGACACGAAAGGTCAGAGATCGACATC	3.42
CCGACTGGGGCAGAAAGGTTTCCATACCATCCGG	-0.642
ATCTCTAGGAAACAAGTTCAGTGAAAGAGAGGAC	1.45

Sequence	PBM binding z-score
CGTCAAAGTTCAACTAAGGTAACGAAAAGCACGC	4.64
GTACCAAGGTGAATAGGTCGTGGATGAGTAGGCG	0.918
GCAGACAGGTAAAACGCAGGTAACTCAGGGTGGC	-0.484
TGAATGAGGTTAAAGAACAGGGAACGTGGCGTCG	1.12
CGAACGAGGGCATGGGTTGATAGCAAATGCCGAT	1.45
ACAGACAGGTGATGAAGGGAACTCAGGCTATCAT	-0.182
GGAACGAGGGGAAAGTTGATAGCATCTGTCGACG	-0.259
CGTCCAAGGTCAGCCGGTCAGTGAAAGCGACGTG	3.32
CCGACTGGGGCAGAAGGTTACCATAAGCCAGCCC	-0.302
TTACCAAGGTGAGCTGAGGTCGTGGATCCAACTC	3.37
CCTACTGGGACAAGGTCATTGATCAGTCAAAGCA	3.48
GCGGACAGGTGAAACGCAGGTAACTCAGGGTGGC	-0.55
CCTGACAGGTGAAAGGTAACTCAGTCTGGTACGC	0.319
CCTACTGGGCCACGGAAGGTCATTGATTCAGTGA	2.83
CCTGCTAGGTCAACGGTCAGCTAAAGCAGCTCGC	1.58
TCTTGTAGATCAAGCAGGTTAAGAACGCCTGAGT	0.768
AGTCAAAGTTCATCTAGGTAACCTAAGATATGCT	5.11
ACTAGTTGGTCAGCTGAGATCACACACAATTCGG	0.193
AGTCAAAGTTCACTAGGTAACCTAAGATTCAGCT	4.04
AAAACGAGGGCAATGAGTTGATAGCACGGGTGGC	5.46
